From PubChem BioAssay (NCATS)

Assay: qHTS profiling of the MIPE4 collection as inhibitors of Plasmodium falciparum (DD2) proliferation (Rep 2) (AID 743346)
Conditions: P. falciparum Dd2 in erythrocytes, SYBR Green DNA, 72 h; at 28.5 µM unless noted
Excerpt: Plasmodium falciparum is a virulent malarial parasite that kills 1-2 million people worldwide each year. Transmitted by mosquitoes, the sporozoite form of the parasite enters the blood stream to infect hepatocytes, where they become merozoites that infect red blood cells (erythrocytes). Within erythrocytes, merozoites begin a […] cycle of growth and division, after which the parasite is released to infect new red blood cells. Gametocytes, which form within erythrocytes as well, circulate in the bloodstream and are ingested by the mosquito, thereby completing the life cycle. To profile malarial isolates for differential chemical responses and to identify inhibitors of malarial growth, an assay that measures P. falciparum growth and replication within erythrocytes was employed. This assay uses a DNA binding fluorescent dye (SYBR Green) to detect parasite DNA following cell lysis. Because mature erythrocytes lack DNA, only Plasmodium-derived DNA is detected.
The SYBR Green viability assay was adapted from a method described previously (Plouffe et al., 2008). For screening 3 ul culture medium was dispensed into 1536 well black clear bottom plates (Aurora Biotechnologies) using a Multidrop Combi (Thermo Fisher Scientific Inc.), 23 nL compounds in DMSO were added by a pin tool (Kalypsys), and 5 ul of erythrocytes infected with P. falciparum (0.3% parasitemia, 2.5% hematocrit final concentration) were added. The plates were incubated at 37 C in a humidified incubator in 5% CO2 for 72 h, and 2 ul lysis buffer (20 mM Tris HCl, 10 mM EDTA, 0.16% saponin, 1.6% triton X, 10X SYBR Green I supplied as 10,000X […] by Invitrogen) was added to each well. The plates were mixed for 25 sec with gentle shaking and incubated overnight at room temperature in the dark. The following morning, fluorescence intensity at 485(14) nm excitation and 535(25) nm emission wavelengths was measured on an EnVision (Perkin Elmer) plate reader. Plate reads were normalized relative to the control inhibitor (0.29 uM artemisinin) and vehicle (DMSO) wells present on each plate and then corrected by an algorithm using vehicle-only control plates at the beginning and end of the compound plate stack.

| Structure (SMILES) | parasite growth, % of control (lower = inhibition) [%] |
| --- | --- |
| COc1cc2c(Oc3ccc(NC(=O)C4(C(=O)Nc5ccc(F)cc5)CC4)cc3F)ccnc2cc1OCCCN1CCOCC1 | 20.2 |
| O=C(NC1CCNCC1)c1[nH]ncc1NC(=O)c1c(Cl)cccc1Cl | 22 |
| C[C@@H]1CN(CC(=O)Nc2ccc3c(c2)Cc2cccc(-c4cc(=O)cc(N5CCOCC5)o4)c2S3)C[C@H](C)O1 | 9.57 |
| Nc1ccc(C(=O)c2cc3c(ccc4ccccc43)[nH]2)cc1 | 118 |
| Cc1cn2cc(C(=O)N(C)CCO)cc(N[C@@H]3CCOc4cccc(C)c43)c2n1 | 47.2 |
| CC(C)(C)NC(=O)[C@H]1CN(Cc2cccnc2)CCN1C[C@@H](O)C[C@@H](Cc1ccccc1)C(=O)N[C@H]1c2ccccc2C[C@H]1O | 27.8 |
| O=C(O)CO.[NH2-].[NH2-].[Pt+2] | 83.9 |
| CC(C)=CCCC(C)=CCCC(C)=CCSc1ccccc1C(=O)O | 33.1 |
| CN(C)Cc1c(C(=O)NCCOc2ccc(C(=O)NO)cc2)oc2ccccc12 | 7.09 |
| O=C(Nc1cc(C(F)(F)F)cc(C(F)(F)F)c1)c1cc(Cl)ccc1O | 14.1 |
| O=C(NCCCNc1nc(Nc2cccc(NC(=O)N3CCCC3)c2)ncc1I)c1cccs1 | 28.1 |
| CC(=O)SC[C@@H](C)C(=O)N1CCC[C@H]1C(=O)N[C@@H](Cc1ccccc1)C(=O)O | 69.5 |
| CCNC(=O)Nc1ccc2ncc(Nc3ccc(C)cc3)nc2n1 | 33 |
| Nc1nc(NCCNc2ncc(-n3ccnc3)c(-c3ccc(Cl)cc3Cl)n2)ccc1[N+](=O)[O-] | 44.4 |
| O=C(CCCCCCNC(=O)c1cnc(N(c2ccccc2)c2ccccc2)nc1)NO | 7.25 |
| CCCn1c(=O)c2[nH]c(-c3cnn(Cc4cccc(C(F)(F)F)c4)c3)nc2n(CC)c1=O | 43.2 |
| CN(C1CCc2c(c3ccccc3n2CC(=O)O)C1)S(=O)(=O)c1ccc(F)cc1 (stereo not given) | 19 |
| Cc1ccc(S(=O)(=O)Nc2cc(Cl)ccc2C(=O)Nc2nc(-c3ccccc3)cs2)cc1 | 21.2 |
| CNC(=O)CN1CCC(Oc2cc3c(Nc4cccc(Cl)c4F)ncnc3cc2OC)CC1 | 16 |
| COc1ccc(F)c(F)c1C(=O)c1cnc(NC2CCN(S(C)(=O)=O)CC2)nc1N | 26 |

| Structure (SMILES) | parasite growth, % of control (lower = inhibition) [%] |
| --- | --- |
| Cc1cnc(Nc2ccc(F)cc2Cl)nc1-c1c[nH]c(C(=O)N[C@H](CO)c2cccc(Cl)c2)c1 | 12.8 |
| Cc1ccc2nc(NC(=O)CSc3nc4c(c(=O)n3-c3ccccc3)SCC4)sc2c1 | 72.4 |
| CC=CC1=C(C(=O)O)N2C(=O)[C@H](NC(=O)[C@H](N)c3ccc(O)cc3)[C@@H]2SC1 | 99.4 |
| CC(=O)Nc1sc2c(c1-c1nc3ccccc3s1)CNC2 | 24 |
| C=CC(=O)Nc1cccc(Oc2nc(Nc3ccc(N4CCN(C)CC4)cc3)ncc2Cl)c1 | 34.6 |
| CN(C)CCCN=c1c2ccccc2n(C)c2[nH]c(=O)n(C)c(=O)c12 | 9.14 |
| O=C(c1ccc(Nc2nccc(-c3cc4ccccc4s3)n2)cc1)N1CCC(N2CCCC2)CC1 | 18.7 |
| COc1cc(C(C)C)c2c(c1)S(=O)(=O)N(COc1cc(=O)n3cccc(OCCN4CCCCC4)c3n1)C2=O | 114 |
| COCCOc1ccc2c(c1)ncn2-c1ccc2cccc(N3CCC(N)CC3)c2n1 | 13.1 |
| Nc1ccccc1NC(=O)c1ccc(CNc2nccc(-c3cccnc3)n2)cc1 | 7.5 |
| CC1COC2(CCN(c3nc(=O)c4cc(C(F)(F)F)cc([N+](=O)[O-])c4s3)CC2)O1 (stereo not given) | 33.5 |
| O=C1CCC[C@@H]2[C@H]3CCC[N+]4([O-])CCC[C@@H](CN12)[C@@H]34 (stereo not given in full) | 61.6 |
| COc1cccc(-c2ccc(NC(=O)C3=C(C(=O)O)CCC3)c(F)c2)c1 | 53 |
| O=C(C=Cc1c(C(=O)O)[nH]c2cc(Cl)cc(Cl)c12)Nc1ccccc1 | 159 |
| COc1ccc(-n2nc(C(N)=O)c3c2C(=O)N(c2ccc(N4CCCCC4=O)cc2)CC3)cc1 | 61.9 |
| CC(C)c1nn(-c2c(Cl)cccc2Cl)c2nc(Cc3ccc(OCCO)cc3)[nH]c(=O)c12 | 27.3 |
| CCCCCCCCCC(=O)N[C@@H](Cc1c[nH]c2ccccc12)C(=O)N[C@H](CC(N)=O)C(=O)N[C@@H](CC(=O)O)C(=O)N[C@@H]1C(=O)NCC(=O)N[C@@H](CCCN)C(=O)N[C@@H](CC(=O)O)C(=O)N[C@H](C)C(=O)N[C@@H](CC(=O)O)C(=O)NCC(=O)N[C@H](CO)C(=O)N[C@@H]([C@@H](C)CC(=O)O)C(=O)N[C@@H](CC(=O)c2ccccc2N)C(=O)O[C@@H]1C | 108 |
| C=C1C(=CC=C2CCC[C@]3(C)[C@@H]([C@H](C)C=C[C@H](C)C(C)C)CC[C@@H]23)C[C@@H](O)C[C@@H]1O | 7.88 |
| CCN1CCN(Cc2ccc(-c3cc4c(N[C@H](C)c5ccccc5)ncnc4[nH]3)cc2)CC1 | 7.53 |
| NC(=O)c1c(OCc2c(F)cc(Br)cc2F)nsc1NC(=O)NCCCCN1CCCC1 | 42.1 |
